Bioassay records from PubChem BioAssay.
Compounds with a hit are over-represented: about 21% of the library has one in this group of screens.
Pf growth 96h: inhibits malaria parasite growth, 96 h | P. falciparum luciferase reporter growth, 96 h | AID 504834 | 320,000 compounds, 6.9% hits | Potency, µM (doses to about 28.7 µM), without a hit: at the top dose activity change, negative = inhibition, hits mostly inhibitors; also: potency is read from the fitted curve at half-maximal effect; % is scaled to controls: 0 for no effect and ±100 for the full control effect
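Luminescence readout: decreased luciferase signal marks inhibited growth of reporter-expressing P. falciparum in infected red cells (2% hematocrit, 0.05% parasitemia final), exposed to compound two generations (96 h, 37 C, 5% CO2).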
Pf growth 48h: P. falciparum growth inhibition at 48 hours (one generation); P. falciparum luciferase growth in erythrocytes, 48 h; Potency, µM (top dose mostly 28.7 µM), for inactives: at the highest dose activity change, negative = inhibition, actives largely listed as inhibitors; 310,000 compounds, 5.9% hits; AID 504832; also: potency is read from the fitted curve at half-maximal effect; % is scaled to controls: 0 for no effect and ±100 for the full control effect
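Luciferase-expressing parasites in RBCs, 2% Hct / 0.1% parasitemia final; RPMI 1640 + 0.5% Albumax; 37 C, 5% CO2, one generation; luminescence read-out, lower signal = inhibition.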
Shiga inhibitor: Shiga toxin inhibition. Vero cells, Shiga toxin protein synthesis inhibition reporter. inhibition, % at 38.7 µM. 290,000 compounds, 9.2% hits. AID 2315; in the data active = inhibition mostly above about 28%, no sharp cut-off; inactive = mostly below about 43%; also: 0% is about no effect
Cycloheximide cs: affects cycloheximide protein synthesis inhibition readout, counter-screen. 300,000 compounds, 12% hits. max response, %. cell reporter, cycloheximide protein synthesis inhibition counterscreen; in the data active = max response mostly above about 13%, no sharp cut-off; inactive = mostly below about 14%; also: read at 38.3 µM for the half of the compounds with a filed dose; 0% is about no effect
HCV inhibitor: blocks hepatitis C virus. Huh7.5.1 HCVcc-Cre infection, luciferase reporter, 44 h. Potency, µM (titrated, usually from 41.8 µM), without a hit: at the highest dose activity change, negative = inhibition, hits mostly inhibitors. 340,000 compounds, 3.4% hits. AID 651820; also: potency is read from the fitted curve at half-maximal effect; % is scaled to controls: 0 for no effect and ±100 for the full control effect
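Compounds are dispensed onto cells plated 4 h earlier at 1,000 per well, with HCVcc-Cre virus (about 0.5 moi) added next. Following 44 h of culture, luminescent signal is measured for 15 sec after 15 min with substrate at room temperature.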
AMA1-RON2 inh: disrupts binding of P. falciparum AMA1 to RON2 | AlphaScreen AMA1-biotinylated RON2 peptide binding | Potency, µM (titrated, usually from 58.2 µM), for the others: top-dose activity change, negative = inhibition, actives largely listed as inhibitors | 360,000 compounds, 0.2% hits;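 also: potency is read from the fitted curve at half-maximal effect; 0% = vehicle wells and -100% = peptide control; nearly all actives have a fitted effect of over 45% in size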
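AMA1 (3D7) with his tag at 25 nM final met compounds first, then biotinylated RON2 peptide at 25 nM; detection used donor plus acceptor beads, 10 µg/mL apiece, read by AlphaScreen after 30 min at room temperature.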
Starred values were filed as active, the others as inactive; ? = inconclusive; . = not tested or not shown; + = active, no number. Unless noted, calls follow the shape of the dose curve; as a rule, active = well fitted curve in the direction sought with a large enough effect; inconclusive = small, poorly fitted or top-dose-only effect, or another doubt; inactive = no such curve, though single readings can be large; an effect the other way counts as inactive or inconclusive.

SMILES	Pf growth 96h	Pf growth 48h	Shiga inhibitor	Cycloheximide cs	HCV inhibitor	AMA1-RON2 inh
CCN(CC)c1ccc(-c2nc3cnccn3c2NC2CCCC2)cc1	?	?	14	-4	32µM*	-8%
COc1ccc(NC(=O)CSc2ccc3nnc(CCNC(=O)c4ccccc4)n3n2)cc1OC	-11%	6%	-16	9	21%	-4%
Cc1ccc(C2=N/C(=C\N3CCCCC3)C(=O)O2)cc1	?	.	143*	73*	-20%	-13%
CCc1ccc2nc(NC(=O)CCCc3cccs3)sc2c1	-5%	.	49*	33*	0%	4%
CN1CCC(=C2c3ccccc3Sc3ccccc32)CC1	?	4.3µM*	.	.	10µM*	-9%
CNc1ccc(Br)cc(C(=O)/C=C/c2cccc(OC)c2OC)c1=O	?	?	5	-2	?	3%
C/C(=N/NC(=O)c1cccs1)c1ccc(NC(=O)COc2ccc(Cl)cc2Cl)cc1	-2%	8%	94*	33*	-6%	4%
CCOC(=O)C(CC)Sc1ncnc2nc[nH]c12 (stereo unspecified)	10µM*	-24%	-4	9	12%	1%
CCOc1ccccc1CNC(=O)c1ccc(NC(=O)C2=CSCCO2)cc1	?	-20%	28	18*	-28%	-4%
CCOc1ccc(CN2C(=O)c3ccccc3Sc3ccc(C(=O)NCc4ccc(C)cc4)cc32)cc1	.	.	-3	11	.	.
CCOC(=O)N1CCC(=NNc2nc(C)cc(=O)[nH]2)CC1	?	4%	42*	2	-6%	75%
CCOC1CCCc2oc(-c3ccc(OC)cc3)c(C(=O)NCCCCO)c21 (stereo unspecified)	.	.	.	.	.	3%
O=C(COc1ccccc1Br)NC1CC1	32%	34%	67	15*	8%	14%
COc1ccc(-c2nc(CS(=O)(=O)CC(=O)Nc3ccc(Cl)cc3)c(C)o2)cc1	-29%	32%	40*	19*	10µM*	-2%
O=C(CSc1nnc(SCc2ccc(Cl)cc2)s1)N/N=C/c1ccccc1C(=O)O	32%	28%	18	-3	-3%	26%
COc1ccc(CNC(=O)c2ccccc2NC(=O)C2=CSCCO2)c(OC)c1	?	?	-2	-2	?	-9%
CC(C)(C)C(=O)COC(=O)c1ccc(O)cc1	-17%	-13%	40*	11	0%	-8%
Cc1nn(-c2ccccc2)c(N2CCCC2)c1/C=N/Nc1ccc(S(N)(=O)=O)cc1[N+](=O)[O-]	?	?	-12	-1	?	?
O=C(Nc1ccccc1C(F)(F)F)N1CCN(c2ccc3nnc(-c4ccc(F)cc4)n3n2)CC1	?	12µM*	43	1	?	3%
CCNC(=O)C1(C)CCN(C(=O)c2c(F)ccc(C)c2F)C1 (stereo unspecified)	.	.	.	.	.	7%
O=C(NCc1nc2ccccc2[nH]1)c1cccc(S(=O)(=O)N2CCCCC2)c1	12%	-16%	-11	-2	-2%	-7%
CCOC(=O)N1CCN(c2nc(N(c3ccccc3)c3ccccc3)nc(-n3ccnc3)n2)CC1	?	?	10	-2	.	.
COC(=O)[C@H](CC(C)C)NC(=O)NC1CCCc2ccccc21 (stereo partly specified)	?	-13%	-7	1	3%	7%
NC(=O)CSc1n[nH]c(=O)n1CCc1ccccc1	-6%	-24%	-2	2	4%	-4%
Clc1ccccc1-c1nnc2n1-c1ccccc1SC2	?	?	-10	1	-6%	1%
SMILES	Pf growth 96h	Pf growth 48h	Shiga inhibitor	Cycloheximide cs	HCV inhibitor	AMA1-RON2 inh
COC(=O)Nc1ccc(Cl)c(Cl)c1	.	.	7	16	.	.
COC(=O)c1c(NS(=O)(=O)c2cccs2)sc2c1CCCC2	30%	2%	-13	-2	4%	-10%
CC1=C(C(=O)Nc2ccccc2C(F)(F)F)C(c2sccc2C)NC(=S)N1 (stereo unspecified)	7%	-6%	-13	0	?	12%
CCCCNCCCOc1cc(Cl)ccc1Cl	6.6µM*	.	-22	-4	-23%	-12%
Cc1ccc2oc3nc(C)c(C(=O)Nc4cccc(C(F)(F)F)c4)cc3c(=O)c2c1	38%	62%	30	9	?	-5%
O=C(N/N=C\c1ccc2c(c1)OCO2)c1cncc(Br)c1	1%	19%	60*	23*	-3%	22%
CCCCCCn1c(SCCCC)nc2c1c(=O)[nH]c(=O)n2C	3.3µM*	?	-6	-1	10%	-2%
CCCC(=O)Nc1sc(C)c(C)c1C#N	24%	19%	25	-5	-7%	-8%
Cc1ccc(NC2=C(N3CCCCC3)C(=O)c3ccccc3C2=O)cc1	0.074µM*	0.17µM*	107*	50*	-5%	2%
CC(C)C[C@H](NC(=O)c1nc[nH]c1C(=O)NC(c1ccccc1)c1ccccc1)C(=O)OCc1ccccc1	2.9µM*	3.7µM*	12	5	?	103%
C(=N\N=C\c1ccccn1)/c1ccccn1	?	13µM*	58	13*	5%	99%
O=C(Nc1ccccc1C(=O)NC1CC1)c1ccc([N+](=O)[O-])o1	10µM*	?	.	.	?	-14%
CN(C)S(=O)(=O)c1cc(NC(=O)Cn2ccsc2=N)ccc1Cl	1%	4%	-5	8	6%	5%
CC(=O)c1cc2c(cc1NC(=O)c1ccc(-n3nc(C)cc3C)cc1)OCO2	.	.	.	.	?	17%
COc1ccc(/C=C2\SC(N3CCCCC3)=NC2=O)cc1	20%	?	21	22*	-30%	-5%
Cc1ccccc1Nc1nnc(SCC(=O)c2c(N)n(C3CC3)c(=O)[nH]c2=O)s1	?	?	.	.	1%	8%
O=[N+]([O-])c1ccc(CN2CC(N3CCC(Cc4ccccc4)CC3)CS2(=O)=O)cc1 (stereo unspecified)	.	.	.	.	.	-25%
Cc1cccc(CC(=O)N2CCN(C(=O)c3ccco3)CC2)c1	0%	14%	-2	-3	16%	16%
CCCCCC(=O)Nc1sc(C)c(C)c1C#N	49%	39%	+	42*	-4%	-10%
CCOc1ccc(-c2cc(CCCC(=O)Nc3cccc(OC)c3)no2)cc1	-27%	?	-4	2	?	-4%
Cc1ccc2nc(-c3ccc(NS(=O)(=O)c4ccccc4)cc3)sc2c1	14%	70%	+	29*	-29%	7%
CCOc1ccc(-c2nc(-c3ccc(OC)c(OC)c3)no2)cc1OCC	9%	?	-7	-3	?	.
COc1cc(CNc2ccc(N3CCCC3)cc2)ccc1OCc1ccccc1F	?	?	173*	64*	?	?
O=C(CC1CCCCC1)NCc1ccccn1	?	4%	2	-2	19%	12%
